Test results published in the supplement of paper PMC11732987, “Enantioselective OTUD7B fragment discovery through chemoproteomics screening and high-throughput optimisation” (Communications Chemistry, 2025).

Molecular target: T1, FAM105A (UniProt Q9NUU6)
T1 sequence (whole entry): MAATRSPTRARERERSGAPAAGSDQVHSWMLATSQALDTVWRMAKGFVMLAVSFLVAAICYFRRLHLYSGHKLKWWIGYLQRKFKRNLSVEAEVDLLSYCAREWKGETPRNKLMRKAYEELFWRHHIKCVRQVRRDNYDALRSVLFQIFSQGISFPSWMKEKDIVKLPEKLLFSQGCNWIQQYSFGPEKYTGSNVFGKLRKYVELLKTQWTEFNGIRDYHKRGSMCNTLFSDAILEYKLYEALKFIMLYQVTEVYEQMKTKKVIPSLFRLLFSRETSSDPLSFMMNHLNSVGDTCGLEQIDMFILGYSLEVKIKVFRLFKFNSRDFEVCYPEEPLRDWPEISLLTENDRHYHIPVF
Experiment: log2 ratio of Biotin-Ahx-Ub-VS probe labelling (fragment/DMSO); higher = less target engagement (more negative = stronger competition), active = hit call of the paper (q ≤ 0.05, log2 ratio ≤ -1)
Conditions: compound concentration: 200 uM; treatment time: 3 h
Outline: (§1)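 Average log2 ratios of fragment over vehicle were obtained by unpaired t-test from global-median-normalised Spectronaut label-free quantities. Proteins with ≥2 unique peptides were included. HEK293T lysate (495 µg per sample) was treated in triplicate with fragment at 200 µM or vehicle for 3 h, then with Biotin-Ahx-Ub-VS at 0.5 µM final for 1 h, and labelled DUBs were NeutrAvidin-enriched and run by diaPASEF LC-MS/MS.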

log2 ratio of Biotin-Ahx-Ub-VS probe labelling, inactive:
CC(NC(=O)CCl)c1cnn(C2CC2)c1 (stereo not given) -0.0989, Cc1nc(-c2cccc(NC(=O)CCl)c2)cs1 0.000667, Cn1cc(CN(Cc2ccc(Cl)cc2)C(=O)CCl)cn1 -0.189, O=C(CCl)NCc1cccc(F)c1 0.303, CC(=O)C1CCCCN1C(=O)CCl (stereo not given) 0.264, CC(NC(=O)CCl)c1cc2n(n1)CCCC2.Cl (stereo not given) -0.0943, CCN(C(=O)CCl)C1CCCCC1 -0.207, O=C(CCl)Nc1ccccc1C(F)(F)F 0.257, Cc1ccc(-c2nnc(C)[nH]2)c(NC(=O)CCl)c1 -0.276, O=C(CCl)NC1CCC(C(F)(F)F)CC1 (stereo not given) -0.0674, Cc1ccc(C)c(NC(=O)CCl)c1 -0.0979, CC(O)CC1CCN(C(=O)CCl)CC1 (stereo not given) -0.12, Cc1c(NC(=O)CCl)c(=O)n(-c2ccccc2)n1C -0.533, Cc1ncc2c(n1)CCN(C(=O)CCl)C2 0.443, Cc1conc1C1CN(C(=O)CCl)C1 0.111, Cc1ccc(CC(NC(=O)CCl)c2ccccn2)cc1.Cl (stereo not given) -0.348, O=C(CCl)N1CCC(c2nc3ccccc3o2)CC1 0.258, Cc1cc(C2CCCN2C(=O)CCl)nn1C.Cl (stereo not given) 0.201, O=C(CCl)Nc1cc2c(cc1Cl)OCCO2 0.123, O=C(CCl)N1CCC(C(O)c2ccc(F)cc2)CC1 (stereo not given) -0.0782, Cc1nc(CN2CCCN(C(=O)CCl)CC2)no1.Cl -0.14, Cc1cccn2cc(CCNC(=O)CCl)nc12.Cl 0.112, O=C(CCl)N1CCOC(CCc2ccccc2)C1 (stereo not given) -0.23, O=C(CCl)N1CCOCCC1c1ccccc1 (stereo not given) 0.0466, O=C(CCl)N[C@H]1CC[C@@H](CO)CC1 -0.00946, O=C(CCl)N1CCOC2(CCC2)CC1 -0.0165, CC(NC(=O)CCl)c1ccc2[nH]ncc2c1 (stereo not given) -0.234, CN(C)C(=O)c1ccc(CNC(=O)CCl)cc1 0.248, Cc1cnc2[nH]cc(CCNC(=O)CCl)c2c1 -0.55, Cl.Cn1nccc1C(NC(=O)CCl)c1ccccc1 (stereo not given) 0.0639, Cc1cccc(NC(=O)CCl)c1C 0.19, Cc1nnc(C(NC(=O)CCl)c2ccccc2)n1C (stereo not given) 0.549, O=C(CCl)NC1CCC2(CC1)OCCO2 0.137, Cc1cccc2nc(CCNC(=O)CCl)cn12.Cl -0.0367, N#Cc1ccc(Cl)cc1NC(=O)CCl -0.217

Molecular target: OTUB1 (UniProt Q96FW1)
Experiment: as above
Conditions: compound concentration: 200 uM; treatment time: 3 h
Outline: as §1

Sequence of OTUB1 (Q96FW1 whole entry): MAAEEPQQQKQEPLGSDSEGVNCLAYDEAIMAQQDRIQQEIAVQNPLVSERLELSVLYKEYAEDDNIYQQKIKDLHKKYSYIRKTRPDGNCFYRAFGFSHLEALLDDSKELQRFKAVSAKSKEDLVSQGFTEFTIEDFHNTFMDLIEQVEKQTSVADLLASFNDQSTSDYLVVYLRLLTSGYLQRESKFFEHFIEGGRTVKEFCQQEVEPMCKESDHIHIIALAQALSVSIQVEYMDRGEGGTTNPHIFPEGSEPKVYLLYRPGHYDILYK

log2 ratio of Biotin-Ahx-Ub-VS probe labelling, inactive:
CC(NC(=O)CCl)c1cnn(C2CC2)c1 (stereo not given) -0.137, Cc1nc(-c2cccc(NC(=O)CCl)c2)cs1 -0.0946, Cn1cc(CN(Cc2ccc(Cl)cc2)C(=O)CCl)cn1 -0.095, O=C(CCl)NCc1cccc(F)c1 -0.181, CC(=O)C1CCCCN1C(=O)CCl (stereo not given) 0.0807, CC(NC(=O)CCl)c1cc2n(n1)CCCC2.Cl (stereo not given) 0.0152, CCN(C(=O)CCl)C1CCCCC1 0.0443, O=C(CCl)Nc1ccccc1C(F)(F)F -0.144, Cc1ccc(-c2nnc(C)[nH]2)c(NC(=O)CCl)c1 0.149, O=C(CCl)NC1CCC(C(F)(F)F)CC1 (stereo not given) 0.207, Cc1ccc(C)c(NC(=O)CCl)c1 -0.23, CC(O)CC1CCN(C(=O)CCl)CC1 (stereo not given) 0.128, Cc1c(NC(=O)CCl)c(=O)n(-c2ccccc2)n1C -0.0746, Cc1ncc2c(n1)CCN(C(=O)CCl)C2 -0.578, Cc1conc1C1CN(C(=O)CCl)C1 -0.109, Cc1ccc(CC(NC(=O)CCl)c2ccccn2)cc1.Cl (stereo not given) -0.0206, O=C(CCl)N1CCC(c2nc3ccccc3o2)CC1 0.109, Cc1cc(C2CCCN2C(=O)CCl)nn1C.Cl (stereo not given) -0.0124, O=C(CCl)Nc1cc2c(cc1Cl)OCCO2 0.157, O=C(CCl)N1CCC(C(O)c2ccc(F)cc2)CC1 (stereo not given) -0.215, Cc1nc(CN2CCCN(C(=O)CCl)CC2)no1.Cl 0.0104, Cc1cccn2cc(CCNC(=O)CCl)nc12.Cl -0.0371, O=C(CCl)N1CCOC(CCc2ccccc2)C1 (stereo not given) -0.408, O=C(CCl)N1CCOCCC1c1ccccc1 (stereo not given) -0.0821, O=C(CCl)N[C@H]1CC[C@@H](CO)CC1 -0.626, O=C(CCl)N1CCOC2(CCC2)CC1 -0.14, CC(NC(=O)CCl)c1ccc2[nH]ncc2c1 (stereo not given) -0.374, CN(C)C(=O)c1ccc(CNC(=O)CCl)cc1 -0.0918, Cc1cnc2[nH]cc(CCNC(=O)CCl)c2c1 0.0416, Cl.Cn1nccc1C(NC(=O)CCl)c1ccccc1 (stereo not given) -0.173, Cc1cccc(NC(=O)CCl)c1C 0.0184, Cc1nnc(C(NC(=O)CCl)c2ccccc2)n1C (stereo not given) -0.00852, O=C(CCl)NC1CCC2(CC1)OCCO2 -0.114, Cc1cccc2nc(CCNC(=O)CCl)cn12.Cl -0.236, N#Cc1ccc(Cl)cc1NC(=O)CCl -0.265
